# Assay outcomes as filed in PubChem.
# HTT ATP protect = Huntington cell model cytoprotection by ATP luminescence | PC12 HTT-Q103 induced, cytoprotection, ATP luminescence, 40 h | Potency, µM (top dose mostly 56.4 µM), most hits filed as activators | 230,000 tested, 0.14% active | AID 1471; further: nearly all actives have a fitted effect of over 45% in size
#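 PC12 cells with ecdysone-inducible HTT exon 1 Q103-GFP, induced with 100 nM tebufenozide and co-treated with library compounds in a dose series (1536-well, 1500 cells/well). Cytoprotection read as ATP content by ATPlite luminescence.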
# TGFb SMAD3 inh = inhibitors of TGF-b signaling. HepG2 CAGA-GFP TGF-b/SMAD3 reporter, GFP fluorescence, 18 h; TGF-beta stimulated, 500 pg/mL final. Potency, µM (doses to about 46.1 µM), hits mostly inhibitors. 410,000 tested, 1.2% active. AID 588855; further: nearly all actives have a fitted effect of over 65% in size
#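 Using HEPG2 CAGA-GFP reporter cells at 1000 cells/well, we pinned test compounds, stimulated with recombinant TGF-beta (500 pg/mL final) and measured total well GFP after 18 h.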
# ATXN2 expr inh = reduces ATXN2 reporter expression in HEK-293 cells; 360,000 tested, 0.72% active; Potency, µM (series often up to 57 µM), most hits filed as inhibitors; HEK-293 ATXN2-luciferase reporter, luminescence, 24 h; further: nearly all actives have a fitted effect of over 55% in size
#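 qHTS (up to 57 uM final) was run with 24 h compound exposure of reporter cells at 37 °C. Each well was multiplexed: SteadyGlo luminescence measured ATXN2-luciferase expression after a fluorogenic Gly-Phe-AFC viability readout (25 uM final).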
# HepG2 viability = kills HepG2 cells in TGF-b inhibitor counter-screen. 410,000 tested, 0.76% active. HepG2 CAGA-GFP viability, ATP luminescence, 18 h. Potency, µM (top dose mostly 46.1 µM), usual class: cytotoxic. AID 588856
#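 HepG2 CAGA-GFP cells (1000/well, DMEM with 1% FBS) received compound, then TGF-beta at 500 pg/mL final, and were incubated 18 hours at 37 degrees C. Viability was read by CellTiter-Glo luminescence. Media-only wells were set as complete cell-killing and DMSO as no toxicity.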
# S2 tox = reduces viability in counter-screen for ATXN expression inhibitors. Potency, µM (top dose mostly 56.7 µM), actives largely listed as cytotoxic. 400,000 tested, 0.49% active. S2 cells (HEK-293 line with an ATXN2-luciferase reporter) viability, CellTiter-Fluor protease fluorescence, 24 h; further: nearly all actives have a fitted effect of over 40% in size
# HTT aggregate = reduces HttQ103-GFP aggregates in PC12 cells; PC12 HttQ103-GFP aggregates, Acumen cytometry, 40 h; Potency, µM (titrated, usually from 46.1 µM), actives largely listed as inhibitors; 220,000 tested, 1.1% active; further: nearly all actives have a fitted effect of over 60% in size
#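 Ecdysone-promoter PC12 model expressing HTT exon 1 Q103 fused to GFP, induced by tebufenozide at 100 nM final. Compounds titrated; aggregates sized 1–25 µm scored on a 488 nm laser cytometer.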
# Numbers stand for hits; 0 = inactive; ? = inconclusive; - = not tested or not shown; ! = repeats disagree; [ ] = another dose, or the depositor's remark. Compounds with a hit are over-represented: about 2.8% of the library has one in this group of screens. The call rests on the fitted dose curve; in most records, active means well fitted curve in the direction sought with a large enough effect; inconclusive means small, poorly fitted or top-dose-only effect, or another doubt; inactive means no such curve, though single readings can be large; an effect the other way counts as inactive or inconclusive.
SMILES,HTT ATP protect,TGFb SMAD3 inh,ATXN2 expr inh,HepG2 viability,S2 tox,HTT aggregate
Cc1nn(-c2ccccc2)c2c1C(c1ccncc1)C(C#N)=C(N)O2 (stereo not drawn),0[10 µM],0,?,0,0,0
COc1cc(/C=C(\C#N)C(=O)N2CCOCC2)ccc1OCc1ccccc1,0,0,0,0,0,0
CC(=O)Nc1ccc(-c2nnc(SCc3ccccc3)n2C)cc1,-,0,-,0,-,-
Nc1nc(N)c2c(Oc3ccc(F)cc3)cccc2n1,-,13µM,-,0,-,-
CC(=O)c1c(C)oc2c1C(=O)c1ccccc1C2=O,0[10 µM],7.9µM,?,0,?,7.1µM
CCC(C)S(=O)(=O)c1oc(-c2ccc(F)cc2)nc1S(=O)(=O)c1ccc(F)cc1 (stereo not drawn),-,?,-,3.55µM,-,-
CN(C)CCCN(Cc1ccccc1)C(=S)Nc1cccc(C(F)(F)F)c1,-,?,0,0,?,0.0006µM
Cc1onc(-c2ccccc2Cl)c1C(=O)NCc1cccnc1,0[10 µM],0,0,0,0,0
O=C(N/N=C/c1ccccc1O)c1ccc2c(c1)OCO2,-,0,?,0,0,-
CCOC(=O)[C@@H](C)N(C(=O)OC(C)(C)C)S(=O)(=O)N(Cc1ccccc1)[C@@H](C(=O)OC)C(C)C,-,?,-,0,-,-
Oc1ccccc1C1SC(c2ccccc2O)SC(c2ccccc2O)S1 (stereo not drawn),-,?,20µM,22.4µM,-,-
COC(=O)c1c(NC(=O)C(Cl)Cl)sc2c1C(C(=O)OC)CC2 (stereo not drawn),0[10 µM],11µM,-,0,0,0[9.22 µM]
O=C1NC(c2ccccc2Cl)Nc2ccccc21 (stereo not drawn),0,0,0,0,0,0
COc1ccc2cc3c(N)nn(C(=O)C4CCC(C(C)(C)C)CC4)c3nc2c1 (stereo not drawn),-,?,0,0,0,10µM
C=CCNc1oc(-c2cccc(Cl)c2)nc1C#N,-,?,0,0,?,-
C1=Nc2ccccc2/C1=C/c1ccccc1,-,0,-,0,-,-
Cc1ccc(C)c(NC(=O)CSc2n[nH]c(-c3ccccn3)n2)c1,-,0,18µM,0,?,-
CC(=O)c1c(O)c(C)c(O)c2c1OC1=CC(=O)[C@H](C(C)=O)C(=O)[C@]12C,0,-,-,-,-,-
N[C@](CC1c2ccccc2Oc2ccccc21)(C(=O)O)[C@H]1C[C@@H]1C(=O)O,0,-,-,-,-,-
CCOC(=O)[C@@H](C)N(C(=O)OC(C)(C)C)S(=O)(=O)N(Cc1ccccc1)[C@H](C(=O)OC)C(C)C,-,10µM!,0,0,?,-
O=C(Nc1ccc(Cl)c([N+](=O)[O-])c1)c1ccc(NCCCN2CCOCC2)c([N+](=O)[O-])c1,0[10 µM],0,32µM,0,?,0
CC(C)C[C@H](NC(=O)CNC(=O)c1cc(Cl)ccc1Cl)B(O)O,-,-,0.31µM,-,-,-
Cc1ccc(C(=O)CC(=O)c2cccc(F)c2)c(O)c1,0,0,0,0,?,22.4µM
O=C1C(Cl)=C(NCCN2CCOCC2)C(=O)c2ccccc21,-,?,0,17.8µM,?,-
Cc1ccc2nc(Cl)c3cc(C(=O)NCCCN(C)Cc4ccccc4)sc3c2c1,-,?,-,13µM,-,-
SMILES,HTT ATP protect,TGFb SMAD3 inh,ATXN2 expr inh,HepG2 viability,S2 tox,HTT aggregate
O=C(Cn1sc2ccccc2c1=O)Nc1ccc(Br)cc1,-,?,0,0,?,-
Cc1cc(Cl)cc(Cl)c1OCCOc1cccc2cccnc12,0,11µM,0,0,0,?
O=C(NNc1c2ccccc2nc2ccccc12)c1ccccc1O,0[10 µM],?,?,0,-,0
Cc1ccc(-n2ncc(C(=O)NCCN3CCc4ccccc4C3)c2C2CCN(C(=O)OC(C)(C)C)CC2)cc1,-,?,-,0,-,-
CC(C)c1ccc2[nH]c(O)c(N=NC(=S)NCCc3ccccc3)c2c1,0[10 µM],?,-,0,?,?
Cc1ccc(-c2ccc(/C=C3\C(=O)ON=C3c3ccccc3)o2)c([N+](=O)[O-])c1,0,0,?,0,35µM,0
Cc1nc([N+](=O)[O-])cn1CC(O)c1ccc2c(c1)OCO2 (stereo not drawn),-,0,-,0,-,-
CO[C@@H]1/C=C\O[C@]2(C)Oc3c(C)c(O)c4c(O)c(c(/C=N\N5CCN(C)CC5)c(O)c4c3C2=O)NC(=O)/C(C)=C\C=C/[C@H](C)[C@H](O)[C@H](C)[C@H](O)[C@H](C)[C@H](OC(C)=O)[C@@H]1C,0,-,-,-,-,-
CCCN1CCCc2cc(CN)ccc21,0[10 µM],?,?,0,0,13µM
Cc1oc2c(c1C(=O)NCc1cccnc1)C(=O)c1ccccc1C2=O,0[10 µM],0.28µM,2.8µM,0.45µM,2.8µM,3.5µM
Cc1ccccc1OCC(=O)NCC(=O)OCC(=O)c1ccc2c(c1)CCCC2,-,0,-,0,-,-
O=C1NCC(c2ccccc2)C1C(=O)N/N=C/c1ccc(Cl)s1 (stereo not drawn),-,0,0,0,0,0.112µM
COc1ccccc1C(=O)NCCC(=O)NCCC12CC3CC(CC(C3)C1)C2,-,0,0,0,0,-
O=C(NCCc1ccc(Cl)cc1)c1ccc(Cn2c(=O)c3cccn3c3cccnc32)cc1,-,11µM,-,0,-,-
CCOC(=O)[C@]12Cc3c(cc(OC)c(OC)c3OC)[C@H]1N(C1CCCCC1)C(=O)c1cc(OC)ccc12,-,-,?,-,14µM,-
O=C1CCSC2(C(=O)N(Cc3ccc(F)cc3)c3ccccc32)N1c1ccccc1 (stereo not drawn),-,?,-,0,-,-
Cc1ccc(-n2ncc(C(=O)NCCN3CCC(Cc4ccccc4)CC3)c2C2CCN(C(=O)OC(C)(C)C)CC2)cc1,-,?,-,12.6µM,-,-
COC(=O)/C=C/c1cc(F)ccc1S(=O)(=O)Nc1ccccc1,-,0,-,0,-,-
COc1cc(Nc2c3c(nc4ccccc24)CCC3)cc(OC)c1OC,-,?,0,0,?,-
Cc1sc2ccccc2[n+]1Cc1ccccc1,-,?,-,0,-,-
Cc1ccc(NC(=O)c2cnn3c2NC(=C2CC2)C=C3C(F)F)cc1,-,0,-,0,-,-
Cc1ccn2c(CC(C)(C)C)c(-c3ccc(F)cc3)nc2c1,-,?,?,0,25µM,-
O=C(N/N=C/c1c(O)ccc2ccccc12)c1[nH]ncc1Br,0[10 µM],?,?,0,-,1.1µM
CCCCCOc1ccc(NC(=O)CSc2cccc3cccnc23)cc1,0[10 µM],?,0,20µM,0,0
